Source: PubChem BioAssay
Compounds with a hit are over-represented: about 3.2% of the library has one in this group of screens.
Tau filament bind = qHTS Assay for Tau Filament Binding; Microtubule-associated protein tau (Homo sapiens), P10636; Potency, µM (titrated, usually from 57.1 µM), inactives show at the top dose activity change, negative = inhibition; 71,000 compounds, 2% hits; recombinant tau filaments, thioflavin S fluorescence, 15 h; filaments grown with octadecylsulfate alongside compound;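 note: potency is the fitted concentration of half-maximal effect; % is set by controls: 0 for no effect and ±100 for the full control effect; actives lower thioflavin S fluorescence by blocking filaments or displacing dye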
Target sequence (P10636 whole entry, looked up): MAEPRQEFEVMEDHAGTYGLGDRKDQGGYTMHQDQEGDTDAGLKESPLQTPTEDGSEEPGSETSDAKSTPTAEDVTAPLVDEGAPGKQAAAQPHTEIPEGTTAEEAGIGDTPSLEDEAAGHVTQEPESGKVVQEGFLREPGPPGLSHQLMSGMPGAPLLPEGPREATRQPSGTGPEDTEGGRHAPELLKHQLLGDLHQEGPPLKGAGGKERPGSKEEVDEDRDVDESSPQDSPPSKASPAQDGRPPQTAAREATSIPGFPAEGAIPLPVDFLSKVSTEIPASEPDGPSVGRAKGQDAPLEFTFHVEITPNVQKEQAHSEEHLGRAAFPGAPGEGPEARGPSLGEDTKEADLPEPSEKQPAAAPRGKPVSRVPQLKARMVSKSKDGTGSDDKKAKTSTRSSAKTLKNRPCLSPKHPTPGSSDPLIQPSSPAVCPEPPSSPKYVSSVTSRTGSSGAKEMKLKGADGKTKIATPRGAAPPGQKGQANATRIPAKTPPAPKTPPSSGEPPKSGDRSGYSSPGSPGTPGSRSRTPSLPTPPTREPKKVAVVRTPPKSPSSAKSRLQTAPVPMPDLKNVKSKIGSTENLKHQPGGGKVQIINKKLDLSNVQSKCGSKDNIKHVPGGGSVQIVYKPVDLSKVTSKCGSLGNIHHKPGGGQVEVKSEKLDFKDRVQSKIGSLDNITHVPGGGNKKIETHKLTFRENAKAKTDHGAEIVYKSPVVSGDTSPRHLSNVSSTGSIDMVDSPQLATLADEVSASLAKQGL
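His-tagged recombinant human tau (exons 2, 3, 10; 1 uM final) fibrillized with 30 uM sodium octadecylsulfate, 15 h at 37 C, in pH 7.4 HEPES buffer with 10 uM thioflavine S and 5 mM DTT. Reduced ThS fluorescence (450/510 nm) marks activity.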
Pol III holo inh = qHTS Assay for Inhibitors of DNA Polymerase III Holoenzyme System; reconstituted DNA polymerase III holoenzyme replication, biochemical; Potency, µM (series often up to 57.1 µM), without a hit: top-dose activity change, negative = inhibition; 71,000 compounds, 0.25% hits; AID 603, 2007; note: potency is the fitted concentration of half-maximal effect; % is set by controls: 0 for no effect and ±100 for the full control effect
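Reconstituted *E. coli* holoenzyme (0.35 nM Pol III, 1 nM beta, 154 nM SSB, 2 nM primase) was preincubated with compound for 15 min at RT. Synthesis on 1.4 nM ssM13Gori ran 35 min, then was stopped with PicoGreen/EDTA and read as dsDNA fluorescence.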
ERK AVP block = qHTS Assay for Inhibitors of the ERK Signaling Pathway using a Homogeneous Screening Assay; 72,000 compounds, 0.99% hits; HEK293-V1b, vasopressin-stimulated pERK AlphaScreen; Potency, µM (series often up to 57.5 µM), for the others: top-dose activity, negative = inhibition, hits mostly inhibitors; note: potency is the fitted concentration of half-maximal effect; % is set by controls: 0 for no effect and ±100 for the full control effect; nearly all actives have a fitted effect of over 55% in size
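V1b-HEK293 cells; cpd 30 min 37C; 25 nM vasopressin 5 min; lyse 10 min; AlphaScreen beads 5 hr RT. Normalized to DMSO basal and 25 nM vasopressin; AC50 by Hill fit.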
p53ts 32C kill = qHTS Screen for Compounds that Selectively Target Cancer Cells with p53 Mutations: Cytotoxicity of p53ts Cells at the Permissive Temperature. H1299-p53A138V at 32C, ATP luminescence viability, 24 h. Potency, µM (series often up to 46.1 µM), for inactives: top-dose activity change, negative = cytotoxicity, usual class: cytotoxic. 130,000 compounds, 0.93% hits. AID 924, 2007;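 note: potency is the fitted concentration of half-maximal effect; 0% = DMSO and -100% = full killing by reference compound; nearly all actives have a fitted effect of over 55% in size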
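Viability by ATPlite luminescence after 24 h compound treatment (up to 46 uM) at the permissive 32C. Cells are H1299 carrying p53 A138V. Scale runs from DMSO basal to 100 uM tamoxifen as full kill; AC50 from Hill fits.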
YjeE inh = qHTS Assay for Inhibitors of YjeE; tRNA threonylcarbamoyladenosine biosynthesis protein TsaE (Escherichia coli (strain …; purified YjeE enzyme, qHTS inhibition assay; Potency, µM; 71,000 compounds, 0.05% hits; AID 605, 2007
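Fluorescence polarization of a BODIPY Texas Red–ADP probe (2 uM) bound to purified YjeE (10 uM) was read after 15 min room-temperature incubation with compounds. Loss of polarization marks inhibitors; ADP serves as titrated control.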
p53ts 39C tox = qHTS Screen for Compounds that Selectively Target Cancer Cells with p53 Mutations: Cytotoxicity of p53ts Cells at the Nonpermissive Temperature | Potency, µM (highest dose often 46.1 µM), without a hit: at the highest dose activity change, negative = cell killing, usual class: cytotoxic | 130,000 compounds, 1.5% hits | H1299-p53A138V viability at 39C, ATP luminescence, 24 h | AID 902, 2007; note: potency is the fitted concentration of half-maximal effect; % is set by controls: 0 for no effect and ±100 for the full control effect; nearly all actives have a fitted effect of over 55% in size
* hit, by the source's call; i = inactive; ? = inconclusive; / = not tested or not shown; [ ] = dose if it differs, or a comment. Calls come from the whole dose curve; as a rule, active = well fitted curve in the direction sought with a large enough effect; inconclusive = small, poorly fitted or top-dose-only effect, or another doubt; inactive = no such curve, though single readings can be large; an effect the other way counts as inactive or inconclusive.

SMILES | Tau filament bind | Pol III holo inh | ERK AVP block | p53ts 32C kill | YjeE inh | p53ts 39C tox
CSc1ncnc2c1ncn2C1OC(CO)C(O)C1O (stereo not given) | / | / | 14.3% | ? | / | 10µM*
Cc1ccc(-c2nnc(Nc3ccc(Br)cc3)c3ccccc23)cc1S(=O)(=O)N1CCN(C)CC1 | / | / | / | -5.1% | / | -6.3%
COc1cccc(OC)c1/C(O)=C(\C#N)c1nc2ccccc2[nH]1 | 8.8% | -1.6% | 15.2% | 4.1% | i | 4.0%
O=C1C(C=NCc2ccco2)=C(O)c2ccccc21 | 25.1µM* | -4.9% | -11.3% | ? | i | -28.6%
Cc1nnc(NC(=O)c2sc3ccccc3c2Cl)s1 | -3.7% | -6.0% | 2.5% | 1.26µM* | i | 0.631µM*
NC(=O)c1ccccc1N/C=C/C(=O)c1cccs1 | / | / | / | 11.2µM* | / | ?
Cc1ccc(C(=O)Nc2ccc3c(c2)nc2n3CCSC2)cc1 | -2.1% | -5.4% | -13.9% | 7.94µM* | i | ?
COc1ccc2[nH]c(C(=O)O)c(NS(=O)(=O)c3ccc(OC)c(OC)c3)c2c1 | 20µM* | -7.1% | -9.6% | 8.1% | i | 9.8%
CN(C)Cc1ccccc1-c1nc(N(C)C)c2ccccc2n1 | 10.6% | -6.5% | -1.4% | -9.8% | i | -23.0%
CNc1ncnc2c1ncn2[C@@H]1O[C@H](CO)[C@@H](O)[C@@H]1O | 5.2%[25.6 µM] | 3.8%[25.6 µM] | 21.8%[25.7 µM] | 8.7%[20.6 µM] | i | 11.4%[20.6 µM]
CC(C)Cn1c(-c2cccc(Br)c2)nc2ccccc21 | / | / | / | -4.6% | / | -25.5%
c1csc(-c2nn3c(C4COc5ccccc5O4)nnc3s2)c1 (stereo not given) | 1.6% | -2.6% | ? | -7.8% | i | -0.9%
CC1=C(/C=C/C(C)=C/C=C/C(C)=C/CO)C(C)(C)CCC1 | 31.6µM* | -5.2% | 29.8% | -10.0%[1.84 µM] | i | -1.7%
CCOc1ccc(N2CC(c3nc4ccccc4n3CCCOc3ccc(OC)cc3)CC2=O)cc1 (stereo not given) | / | / | / | -4.4% | / | -19.2%
COc1ccccc1-c1nccc(Nc2ccc(F)cc2)n1 | 15.8µM* | -7.7% | -29.2% | -1.0% | i | -21.5%
CN=c1scc(C)n1/N=C/c1ccc(O)cc1 | ? | ? | -4.4% | 7.94µM* | i | ?
Cc1ccc(C)c(Cn2c(=O)n(CCCCC(=O)NCc3ccccc3Cl)c(=O)c3ccccc32)c1 | / | / | / | 3.2% | / | 25.1µM*
CC1=c2c(oc3cc(O)c(Nc4c(C)cc(O)cc4O)c(C)c23)=CC(=O)C1=Nc1c(C)cc(O)cc1O | 1.58µM* | -7.5%[11.4 µM] | -9.3%[11.5 µM] | -7.5%[9.22 µM] | ? | 9.6%[9.22 µM]
O=C(COc1ccccc1O)Nc1ccc(Cl)cc1 | -0.2% | -3.6% | 2.0% | -5.0% | i | -5.1%
C(=C\c1ccccc1)/CN1CCN(c2ncnc3c2oc2ccccc23)CC1 | 10.8% | -1.5% | -29.9% | 10µM* | i | 12.6µM*
COc1ccc(OC)c(CCNC(=O)CCn2c(=O)c3cccn3c3cccnc32)c1 | / | / | / | -5.6% | / | -19.1%
O=C(CCc1nc(-c2ccccc2F)no1)Nc1cccc(C(F)(F)F)c1 | / | / | / | -6.5% | / | -15.4%
Cc1ccc(NC(=O)C(Cc2ccccc2)n2cccc2)c(C)c1 (stereo not given) | / | / | / | -1.5% | / | -19.7%
C/C(=C\C(=O)c1ccc(C)cc1)Nc1cccc(O)c1 | 39.7% | 0.1% | -17.9% | ? | i | -26.6%
Cc1ccc(CCNC(=O)c2c(C)nn(-c3ccc(F)cc3)c2-n2cccc2)cc1 | / | / | / | 7.3% | / | -23.0%
SMILES | Tau filament bind | Pol III holo inh | ERK AVP block | p53ts 32C kill | YjeE inh | p53ts 39C tox
N#C/C(=C\c1ccc(-c2ccccc2C(=O)O)o1)c1nc2ccccc2[nH]1 | / | / | / | -14.9% | / | -4.9%
COc1cc2c(cc1OC)C(COc1ccc3c(C)cc(=O)oc3c1)N(C(=O)c1cccc(OC)c1OC)CC2 (stereo not given) | / | / | / | 19.6% | / | 7.3%
CCN1C(=S)SC(=O)C1=C1C=C(C)OC(C)=C1 | 3.16µM* | -0.3% | -13.2% | -1.2% | i | 4.2%
Cc1ccc(-n2nc(CO)c(C(=O)NCc3ccccn3)n2)cc1 | / | / | / | -5.3% | / | ?
Cc1ccc(Cc2c(C)nn(-c3nc(C)c(C(=O)N4CCCCC4C)s3)c2C)cc1 (stereo not given) | / | / | / | -3.0% | / | 6.9%
CCc1cccc(C)c1NC(=O)Cn1nc(C)n2cccc2c1=O | / | / | / | -4.4% | / | 12.6µM*
C=CC(=O)OCCCCCCOC(=O)C=C | -14.5% | -9.6% | 13.0% | 1.1%[1.84 µM] | i | -0.6%
Oc1cccc2ccc(SSc3ccc4cccc(O)c4n3)nc12 | -20.0%[11.4 µM] | -11.0%[11.4 µM] | 13.5%[11.5 µM] | 4.2%[9.22 µM] | i | -2.2%[9.22 µM]
COc1ccc2nc(-c3ccccc3)[nH]c2c1 | 7.6% | 3.3% | -12.3% | 10µM* | i | 12.6µM*
COc1ccc(OC)c(NC(=O)CSc2c3c(nc4ccccc24)CCCC3)c1 | / | / | / | 30.5% | / | ?
O=C(CSc1nnc(COc2ccc(Cl)cc2)o1)N1CCN(c2ccccc2)CC1 | 65.1% | 2.0% | -21.3% | -3.5% | i | 8.2%
Cc1ccc(-c2noc(-c3nnn(-c4ccc(Br)cc4F)c3C)n2)cc1 | / | / | / | -9.3% | / | -11.1%
COc1ccccc1-c1nc(Nc2ccncc2)c2ccccc2n1 | 59.6% | -10.4% | ? | -0.1% | i | -1.9%
COc1ccccc1OCCSc1nc(-c2ccc(C(C)(C)C)cc2)nc2cc(=O)[nH]n12 | / | / | / | 35.9% | / | 56.1%
CCC1=C2CC[C@H]3C(=O)N(c4ccccc4)C(=O)[C@H]3[C@H]2[C@@]2(Cc3ccccc3)C(=NCCOC)OC(=O)N2C1=O | / | / | 3.8% | 17.4% | / | -5.3%
CCCCCCCCC(=O)NCc1cc(OC)c(O)cc1I | ? | -3.5% | ? | 3.8% | i | 31.6µM*
Oc1cc(O)cc(/C=C\c2ccc(O)c(O)c2)c1 | ? | -21.8% | -2.5% | 12.6µM* | i | ?
N#C/C(=C\c1ccc(-c2ccc(F)cc2F)o1)c1nc2ccccc2[nH]1 | / | / | / | 15.8µM* | / | 6.31µM*
Cn1c(=O)c2c(nc(NCc3ccco3)n2C/C=C/c2ccccc2)n(C)c1=O | -3.1% | -0.5% | 31.6µM* | ? | i | -20.4%
O=C(/C=C/Nc1ccccc1Br)c1ccccn1 | 37.8% | 1.0% | 3.1% | 0.794µM* | i | 1.26µM*
Nc1nnc(-c2cccnc2)s1 | 16.9% | -0.8% | -8.3% | 4.8% | i | -1.4%
Cc1c(Cl)cccc1NC(=O)Cn1cc(C(=O)C2CCCCC2)c2ccccc21 | / | / | / | -20.8% | / | -23.6%
